Measurements reported in PubChem BioAssay (Tox21).
Results filed as inconclusive are left out. Where a call stands in place of a potency, no number is given. Values without a mark were called inactive. Activity calls are given as the source filed them. Unless noted, calls come from the whole dose curve; as a rule, active = well fitted cell-killing curve with a large enough effect in the repeat runs; inconclusive = weak or mixed curves, or effect the other way; inactive = no such curve, though single readings can be large or run the other way.

assay: qHTS assay to identify small molecule antagonists of the progesterone receptor (PR) signaling pathway - cell viability counter screen (AID 1346798); details: PR-UAS-bla HEK293T viability, CellTiter-Glo luminescence, 16 h; series mostly up to 92.4 µM; note: nearly all actives have a fitted effect of over 50% in size
How it was run: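 Luminescence readout (CellTiter-Glo, 30 min, RT) of viability in PR-UAS-bla HEK293T cells exposed to compound and R5020 agonist for 16 hr at 37C, 5% CO2; run in the same wells as the beta-lactamase reporter read.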

| SMILES | Potency | activity change, negative = cytotoxicity |
| --- | --- | --- |
| Nc1nc(Cl)nc2c1ncn2[C@@H]1O[C@H](CO)[C@@H](O)[C@@H]1F | inactive |  |
| CN1Cc2cc(C(=O)N3CCC(C4CCNCC4)CC3)ccc2N[C@@H](CC(=O)O)C1=O | inactive |  |
| O=C(NCCCN1CCOCC1)c1ccc(Cl)cc1 | inactive |  |
| COc1cc2[nH]c(=O)[nH]c(=O)c2cc1OC | inactive |  |
| C=CC(=O)NCOCC(C)C | inactive |  |
| CC(C)(CCl)c1ccccc1 | inactive |  |
| CC(=O)Nc1ccccc1C | inactive |  |
| CC(CCO)CCc1ccccc1 (stereo not drawn) | inactive |  |
| CC#N | inactive |  |
| CN1CCCN=C1/C=C/c1cccs1 | inactive |  |
| COC(=O)c1cc(S(N)(=O)=O)ccc1OC | inactive |  |
| CO[C@H]1O[C@H](CO)[C@@H](O)[C@H](O)[C@H]1O | inactive |  |
| CCCCN(CCCC)C(=S)SSC(=S)N(CCCC)CCCC | inactive |  |
| COC(=O)c1cc(Cl)ccc1NS(=O)(=O)C(F)(F)F | inactive |  |
| CC1(C)C(=O)N(Br)C(=O)N1Cl | inactive |  |
| N#C[C@@H]1C[C@@H]2C[C@@H]2N1C(=O)[C@@H](N)C12CC3CC(CC(O)(C3)C1)C2 | inactive |  |
| CC(CCc1ccc2c(c1)OCO2)NN (stereo not drawn) | inactive |  |
| Cc1nc2ccccc2s1 | inactive |  |
| Nc1ccc(S(=O)(=O)O)c(N)c1 | inactive |  |
| NC(=O)Nc1ccc(Cl)cc1 | inactive |  |

| SMILES | Potency | activity change, negative = cytotoxicity |
| --- | --- | --- |
| O=Cc1c(Cl)cccc1Cl | inactive |  |
| CO[Si](C)(OC)OC | inactive |  |
| O=S1OCCO1 | inactive |  |
| CCCOC(=O)c1ccc(N)cc1 | inactive |  |
| O=C(O)Cc1ccc(-c2ccccc2)cc1 | inactive |  |
| OCC1CC=CCC1 (stereo not drawn) | inactive |  |
| C=CCCCCCCCCCCCCCCCC |  | 4.23% [at 8.39 µM] |
| C=CCOC(=O)/C=C\C(=O)OCC=C | inactive |  |
| Cc1oncc1C(=O)Nc1ccc(C(F)(F)F)cc1 | inactive |  |
| CC(C)CCCCCOC(=O)CCCCC(=O)OCCCCCC(C)C | inactive |  |
| CC(=O)N(c1onc(C)c1C)S(=O)(=O)c1ccc(N)cc1 | inactive |  |
| OC(CCCN1CCCCC1)(c1ccccc1)c1ccccc1 | inactive |  |
| CCn1cc(C(=O)O)c(=O)c2cc(F)c(N3CCNCC3)nc21 | inactive |  |
| C[N+](C)(C)CCOC(N)=O | inactive |  |
| CCCOCCOCCO | inactive |  |
| CCCCCCCCCCCCCCCCBr |  | 0.653% [at 18.9 µM] |
| c1ccc(COCc2ccccc2)cc1 | inactive |  |
| CN1CCN(c2c(F)cc3c(=O)c(C(=O)O)cn4c3c2OCN4C)CC1 |  | 10.3% [at 18.9 µM] |
| O=C1OCCN1/N=C/c1ccc([N+](=O)[O-])o1 | inactive |  |

assay: qHTS assay to identify small molecule agonists of the progesterone receptor (PR) signaling pathway - cell viability counter screen (AID 1346799; calls by dose curve; note: nearly all actives have a fitted effect of over 45% in size); details: PR-UAS-bla HEK293T viability, CellTiter-Glo luminescence, 16 h; series mostly up to 92.4 µM
How it was run: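 HEK293T PR-UAS-bla, 3,000 cells/well, 2% charcoal-stripped FBS; 6 h settle, compound 16 h at 37C/5% CO2; LiveBLAzer 2 h RT, then CellTiter-Glo 30 min RT, luminescence read.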

| SMILES | Potency | activity change, negative = cytotoxicity |
| --- | --- | --- |
| Nc1nc(Cl)nc2c1ncn2[C@@H]1O[C@H](CO)[C@@H](O)[C@@H]1F | inactive |  |
| CN1Cc2cc(C(=O)N3CCC(C4CCNCC4)CC3)ccc2N[C@@H](CC(=O)O)C1=O | inactive |  |
| O=C(NCCCN1CCOCC1)c1ccc(Cl)cc1 | inactive |  |
| COc1cc2[nH]c(=O)[nH]c(=O)c2cc1OC | inactive |  |
| C=CC(=O)NCOCC(C)C | inactive |  |
| CC(C)(CCl)c1ccccc1 | inactive |  |
| CC(=O)Nc1ccccc1C | inactive |  |
| CC(CCO)CCc1ccccc1 (stereo not drawn) | inactive |  |
| CC#N | inactive |  |
| CN1CCCN=C1/C=C/c1cccs1 | inactive |  |
| COC(=O)c1cc(S(N)(=O)=O)ccc1OC | inactive |  |
| CO[C@H]1O[C@H](CO)[C@@H](O)[C@H](O)[C@H]1O | inactive |  |
| CCCCN(CCCC)C(=S)SSC(=S)N(CCCC)CCCC | inactive |  |
| COC(=O)c1cc(Cl)ccc1NS(=O)(=O)C(F)(F)F | inactive |  |
| CC1(C)C(=O)N(Br)C(=O)N1Cl | inactive |  |
| N#C[C@@H]1C[C@@H]2C[C@@H]2N1C(=O)[C@@H](N)C12CC3CC(CC(O)(C3)C1)C2 | inactive |  |
| CC(CCc1ccc2c(c1)OCO2)NN (stereo not drawn) | inactive |  |
| Cc1nc2ccccc2s1 | inactive |  |
| Nc1ccc(S(=O)(=O)O)c(N)c1 | inactive |  |
| NC(=O)Nc1ccc(Cl)cc1 | inactive |  |

| SMILES | Potency | activity change, negative = cytotoxicity |
| --- | --- | --- |
| O=Cc1c(Cl)cccc1Cl | inactive |  |
| CO[Si](C)(OC)OC | inactive |  |
| O=S1OCCO1 | inactive |  |
| CCCOC(=O)c1ccc(N)cc1 | inactive |  |
| O=C(O)Cc1ccc(-c2ccccc2)cc1 | inactive |  |
| OCC1CC=CCC1 (stereo not drawn) | inactive |  |
| C=CCCCCCCCCCCCCCCCC |  | 14.5% [at 8.39 µM] |
| C=CCOC(=O)/C=C\C(=O)OCC=C | inactive |  |
| Cc1oncc1C(=O)Nc1ccc(C(F)(F)F)cc1 | inactive |  |
| CC(C)CCCCCOC(=O)CCCCC(=O)OCCCCCC(C)C | inactive |  |
| CC(=O)N(c1onc(C)c1C)S(=O)(=O)c1ccc(N)cc1 | inactive |  |
| OC(CCCN1CCCCC1)(c1ccccc1)c1ccccc1 | inactive |  |
| CCn1cc(C(=O)O)c(=O)c2cc(F)c(N3CCNCC3)nc21 | inactive |  |
| C[N+](C)(C)CCOC(N)=O | inactive |  |
| CCCOCCOCCO | inactive |  |
| CCCCCCCCCCCCCCCCBr |  | 9.85% [at 19 µM] |
| c1ccc(COCc2ccccc2)cc1 | inactive |  |
| CN1CCN(c2c(F)cc3c(=O)c(C(=O)O)cn4c3c2OCN4C)CC1 |  | 0.954% [at 19 µM] |
| O=C1OCCN1/N=C/c1ccc([N+](=O)[O-])o1 | inactive |  |
